Assay results published in PubChem BioAssay AID588405 (Sanford-Burnham Center for Chemical Genomics, 2011).
The campaign covered roughly 360,000 compounds. About 6,200 (1.7%) were called active. Only a selection was taken, and actives are over-represented in it overall. Values without a mark were called inactive.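 The calls were made as follows: active = inhibition of at least 50% at 20 µM; inactive = the rest.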

Test: inhibition of PEG-3 promoter activity – cell-based, HeLa, luciferase luminescence, primary screen (AID 588405)
Settings: HeLa PEG-Prom luciferase reporter, overnight, at 20 µM, active compounds read high

SMILES | inhibition
Cn1c(CCC(=O)Nc2ccccc2F)nnc1SCC(=O)Nc1ccccc1Cl | 3.9%
COc1ccc(-c2csc(C(O)c3cccc(Cl)c3)n2)cn1 (centres undefined) | -7.77%
Cc1cccn2c(=O)c(/C=C(\C#N)S(=O)(=O)c3ccc(Cl)cc3)c(N3CCC(C(N)=O)CC3)nc12 | -3.35%
Cc1ccccc1S(=O)(=O)NC(=O)C1(C)CCN1C(=O)Cc1ccc(Cl)cc1Cl (centres undefined) | 3.83%
COCC(C)NC(=O)COc1nncc2ccccc12 (centres undefined) | 0.55%
O=[N+]([O-])c1cc(S(=O)(=O)Nc2cccc(Cl)c2)ccc1N=Nc1c(O)[nH]c2ccccc12 | 65.1% (active)
Cc1nc(C(F)(F)F)ccc1C(=O)N1CCC1(C)C(=O)NS(=O)(=O)c1ccccc1Cl (centres undefined) | 7.45%
COc1ccc(NC(=O)c2cn(-c3ccccc3)nc2SC)cc1 | -78.1%
c1ccc(C(=NNc2nc3ccccc3s2)c2ccccn2)cc1 | 60.3% (active)
Cc1ccsc1C(=O)OCC(=O)Nc1cccc(F)c1 | -227%
COc1ccc(C(C)C)cc1-c1ccc2nncn2c1 | -16.5%
O=C1NC[C@H](Cc2ccc(O)cc2)N(C[C@H]2CCCN2C[C@H](Cc2ccccc2)N2C[C@H](Cc3ccccc3)N(CCc3ccccc3)C(=O)C2=O)C1=O | -4.33%
COc1ccccc1OCC(=O)OCn1c(SC)nnc(C)c1=O | 14.2%
CN(c1ccccc1)S(=O)(=O)c1cc(C(=O)Nc2nc3ccccc3[nH]2)ccc1Cl | 5.63%
CNC[C@H]1OCc2cnnn2CCCC(=O)N([C@H](C)CO)C[C@@H]1C | -4.6%
Cc1nccn1-c1ccc(NC(=O)[C@H]2O[C@@H](n3cnc4c(N)ncnc43)[C@H](O)[C@@H]2O)cc1 | 7.92%
COc1ccc2[nH]c(=O)c(CN(Cc3cccnc3)S(=O)(=O)c3ccccc3F)cc2c1 | 59.6% (active)
Cc1ccc2sc(N(CCN(C)C)C(=O)/C=C/c3cccs3)nc2c1C | 19.8%
COc1ccc(-c2cc(NC=O)c3ncc(-c4cc(OC)c(OC)c(OC)c4)n3c2)c(OC)c1 | 1.14%
CCOC(=O)C1CN(S(=O)(=O)c2ccc(OC)cc2)c2cc(Cl)ccc2O1 (centres undefined) | 8.58%
CCCc1nc2c(c(=O)c3ccccc3n2C)c(=O)n1C1CCCCCC1 | -44.1%
CCC(=O)N1CCCC1(C)C(=O)Nc1ccc2c(c1)CCN2C(C)=O (centres undefined) | 4.54%
O=C(CCl)Nc1ccc(Sc2ccc(NC(=O)CCl)cc2)cc1 | 99.8% (active)
CC1(Oc2cccc(F)c2)CCN(Cc2ccccc2OC(F)F)C1 (centres undefined) | 2.93%
